SMILES strings stand for the structures. Calls of active or inactive are those of the source. How the source made its calls: active means hit-call score of the fitted dose curve at least 0.9, where 1 is the maximum; inactive means score below 0.9.

The AC50 is the midpoint of the concentration-response curve, whichever way the signal moves.

Read-out in experiment [1]: Human Leukocyte Antigen - DR isotype (HLADR), HLA-DRA (gene 3122)
In words: BSK_CASM3C_HLADR: BioMAP Diversity Plus: CASM3C Assay for Human Leukocyte Antigen - DR isotype (HLADR) Biomarker Activity (AID 2283043).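 Further: cell-surface HLA-DR protein level quantified by ELISA.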 To be noted: primary human coronary artery smooth muscle cells; actives raise or lower the signal.

Read-out in experiment [2]: Macrophage colony-stimulating factor (MCSF), CSF1 (gene 1435)
In words: BSK_CASM3C_MCSF: BioMAP Diversity Plus: CASM3C Assay for Macrophage colony-stimulating factor (MCSF) Biomarker Activity (AID 2283044).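 Further: M-CSF protein amount quantified by ELISA after 24 h exposure.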 To be noted: primary human coronary artery smooth muscle cells; actives raise or lower the signal.

Read-out in experiment [3]: Low-density lipoprotein receptor (LDLR), LDLR (gene 3949)
Nature of the experiment: BSK_CASM3C_LDLR: BioMAP Diversity Plus: CASM3C Assay for Low-density lipoprotein receptor (LDLR) Biomarker Activity (AID 2283045).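 Further: LDLR protein level on the cell surface quantified by ELISA.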 Particulars: primary human coronary artery smooth muscle cells; actives raise or lower the signal.

Read-out in experiment [4]: Monocyte Chemoattractant Protein-1 (MCP1), CCL2 (gene 6347)
In words: BSK_CASM3C_MCP1: BioMAP Diversity Plus: CASM3C Assay for Monocyte Chemoattractant Protein-1 (MCP1) Biomarker Activity (AID 2283046).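 Further: MCP-1 level quantified by ELISA 24 h after dosing.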 To be noted: primary human coronary artery smooth muscle cells; actives raise or lower the signal.

Experiment [5] is described as follows: BSK_CASM3C_Proliferation: Cell Proliferation Assessment in the BioMAP Diversity Plus: CASM3C Assay (AID 2283047).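 Further: sulforhodamine B total protein stain as relative cell number at 560 nm; sub-confluent cells exposed 48 h before staining; fitted both ways against DMSO so gain or loss of cell number.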 Particulars: primary human coronary artery smooth muscle cells.
Read-out in experiment [6]: Monokine induced gamma interferon (MIG), CXCL9 (gene 4283)
In words: BSK_CASM3C_MIG: BioMAP Diversity Plus: CASM3C Assay for Monokine induced gamma interferon (MIG) Biomarker Activity (AID 2283048).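 Further: MIG protein level measured by ELISA.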 To be noted: primary human coronary artery smooth muscle cells; actives raise or lower the signal.

Read-out in experiment [7]: serum amyloid A (SAA), SAA1 (gene 6288)
In words: BSK_CASM3C_SAA: BioMAP Diversity Plus: CASM3C Assay for serum amyloid A (SAA) Biomarker Activity (AID 2283049).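 Further: SAA protein level quantified by ELISA.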 Particulars: primary human coronary artery smooth muscle cells; actives raise or lower the signal.

Experiment [8] in a line: BSK_CASM3C_SRB: Viability Assessment in the BioMAP Diversity Plus: CASM3C Assay (AID 2283050).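 Further: cells exposed to compound for 24 h.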 Particulars: primary human coronary artery smooth muscle cells.
Read-out in experiment [9]: Thrombomodulin, THBD (gene 7056)
In words: BSK_CASM3C_Thrombomodulin: BioMAP Diversity Plus: CASM3C Assay for Thrombomodulin Biomarker Activity (AID 2283051).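 Further: thrombomodulin protein level measured by ELISA 24 h after dosing.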 To be noted: primary human coronary artery smooth muscle cells; actives raise or lower the signal.

Read-out in experiment [10]: Tissue Factor, F3 (gene 2152)
In words: BSK_CASM3C_TissueFactor: BioMAP Diversity Plus: CASM3C Assay for Tissue Factor Biomarker Activity (AID 2283052).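 Further: cell surface tissue factor protein level read by ELISA.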 Particulars: primary human coronary artery smooth muscle cells; actives raise or lower the signal.

Read-out in experiment [11]: Interferon-gamma inducible Protein 10 (IP10), CXCL10 (gene 3627)
Nature of the experiment: BSK_hDFCGF_IP10: BioMAP Diversity Plus: hDFCGF Assay for Interferon-gamma inducible Protein 10 (IP10) Biomarker Activity (AID 2283053). To be noted: primary human foreskin fibroblasts; actives raise or lower the signal. Put shortly:
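IP-10 levels, quantified by ELISA, are taken from human foreskin fibroblast cultures 24 h after chemical treatment, with DMSO serving as negative control and baseline for bidirectional analysis.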

Read-out in experiment [12]: Urokinase-type plasminogen activator receptor (uPAR), PLAUR (gene 5329)
In words: BSK_CASM3C_uPAR: BioMAP Diversity Plus: CASM3C Assay for Urokinase-type plasminogen activator receptor (uPAR) Biomarker Activity (AID 2283054).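 Further: cell-surface uPAR protein level quantified by ELISA.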 To be noted: primary human coronary artery smooth muscle cells; actives raise or lower the signal.

Read-out in experiment [13]: Vascular cell adhesion molecule 1 (VCAM1), VCAM1 (gene 7412)
In words: BSK_CASM3C_VCAM1: BioMAP Diversity Plus: CASM3C Assay for Vascular cell adhesion molecule 1 (VCAM1) Biomarker Activity (AID 2283055).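 Further: VCAM-1 protein level quantified by ELISA on the cells.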 Particulars: primary human coronary artery smooth muscle cells; actives raise or lower the signal.

Read-out in experiment [14]: Collagen III, COL3A1 (gene 1281)
Nature of the experiment: BSK_hDFCGF_CollagenIII: BioMAP Diversity Plus: hDFCGF Assay for Collagen III Biomarker Activity (AID 2283056). To be noted: primary human foreskin fibroblasts; actives raise or lower the signal. Put shortly:
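Human foreskin fibroblast primary cultures sampled 24 h after dosing; Collagen III quantified by ELISA. Signal fitted bidirectionally against DMSO baseline.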

Read-out in experiment [15]: Interleukin-8 (IL8), CXCL8 (gene 3576)
In words: BSK_hDFCGF_IL8: BioMAP Diversity Plus: hDFCGF Assay for Interleukin-8 (IL8) Biomarker Activity (AID 2283058). To be noted: primary human foreskin fibroblasts; actives raise or lower the signal. Put shortly:
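Primary human foreskin fibroblasts (hDFCGF system) dosed with chemical; IL-8 measured by ELISA 24 hours later. Bidirectional curve fitting relative to DMSO baseline; cytotoxicity tracked in parallel cultures by SRB total protein staining.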

A short description of experiment [16]: BSK_hDFCGF_SRB: Viability Assessment in the BioMAP Diversity Plus: hDFCGF Assay (AID 2283061).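 Further: cells exposed to compound for 24 h before the read.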 To be noted: primary human foreskin fibroblasts. Put shortly:
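Human foreskin fibroblasts in 96-well plates were treated 24 h. Total protein was measured by 0.1% SRB staining after 10% TCA fixation, read at 560 nm. Data were fitted bidirectionally against DMSO.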

Read-out in experiment [17]: TIMP metallopeptidase inhibitor 1 (TIMP1), TIMP1 (gene 7076)
In words: BSK_hDFCGF_TIMP1: BioMAP Diversity Plus: hDFCGF Assay for TIMP metallopeptidase inhibitor 1 (TIMP1) Biomarker Activity (AID 2283062). To be noted: primary human foreskin fibroblasts; actives raise or lower the signal. Put shortly: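 Human foreskin fibroblast primary cultures dosed for 24 h; secreted/surface TIMP-1 quantified by ELISA. Bidirectional curve fitting against DMSO baseline; cytotoxicity tracked in parallel cultures by SRB total-protein staining.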

Read-out in experiment [18]: Epidermal growth factor receptor (EGFR), EGFR (gene 1956)
Nature of the experiment: BSK_hDFCGF_EGFR: BioMAP Diversity Plus: hDFCGF Assay for Epidermal growth factor receptor (EGFR) Biomarker Activity (AID 2283057). To be noted: primary human foreskin fibroblasts; actives raise or lower the signal. Put shortly: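 Measured by ELISA: EGFR levels on primary human foreskin fibroblasts 24 h after chemical treatment, analysed relative to DMSO with bidirectional fitting.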

Experiment [19] in a line: BSK_hDFCGF_Proliferation: Cell Proliferation Assessment in the BioMAP Diversity Plus: hDFCGF Assay (AID 2283059).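 Further: curves fitted for both rise and fall of signal versus DMSO baseline.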 To be noted: primary human foreskin fibroblasts. In short, it runs like this: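 Primary human foreskin fibroblasts, sub-confluent; […]; 10% TCA fix, 0.1% SRB stain, A560 total protein. Gain/loss fitted bidirectionally vs DMSO control.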
Read-out in experiment [20]: Macrophage colony-stimulating factor (MCSF), CSF1 (gene 1435)
In words: BSK_hDFCGF_MCSF: BioMAP Diversity Plus: hDFCGF Assay for Macrophage colony-stimulating factor (MCSF) Biomarker Activity (AID 2283060). To be noted: primary human foreskin fibroblasts; actives raise or lower the signal. In short, it runs like this:
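Human foreskin fibroblast primary cultures; M-CSF measured by ELISA 24 hours after chemical dosing. Bidirectional fitting relative to DMSO, with overt cytotoxicity tracked by parallel SRB total-protein staining (0.1% SRB, 10% TCA fixation, 560 nm).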

Regarding `c1ccc(C(O[C@@H]2CCCN(CCc3ccc4c(c3)OCO4)C2)c2ccccc2)cc1`, the outcome in experiment [1], in experiment [2], in experiment [4], in experiment [6], in experiment [7] and in [8] was inactive. The outcome in [9], in experiment [10], in experiment [12], in [13], in [15] and in experiment [17] was inactive. In addition, the AC50 was 17.3 µM (active) in [3]; 32.5 µM (active) in [5]; 26 µM (active) in [11]; 5.39 µM (active) in [14]; 29 µM (active) in experiment [16].

Turning to `O=C(Cl)C(F)(F)C(F)(F)C(F)(F)C(=O)Cl`, the outcome in experiment [1], in experiment [2], in [3], in [4], in experiment [5] and in experiment [6] was inactive. For the same molecule, the result in experiment [7], in experiment [8], in [9], in experiment [10], in experiment [11] and in experiment [12] was inactive. Moreover, the outcome in [13], in [14], in experiment [18], in experiment [15], in [19] and in experiment [20] was inactive. Besides, the outcome in experiment [16] and in experiment [17] was inactive.

Regarding `S=P(N1CC1)(N1CC1)N1CC1`, the outcome in [1], in experiment [2], in experiment [3], in [4], in experiment [6] and in experiment [7] was inactive. The outcome in [8], in experiment [9], in [10], in [11], in experiment [12] and in experiment [13] was inactive. The result in experiment [18], in experiment [15], in experiment [20] and in [16] was inactive. Further, the AC50 in experiment [5] is 20.9 µM (active); in experiment [19], 18.2 µM (active).

Consider `OC(Cn1cncn1)(Cn1cncn1)c1ccc(F)cc1F`, for which the result in experiment [1], in experiment [2], in [3], in [4], in [5] and in [6] was inactive. For the same molecule, the outcome in experiment [7], in experiment [8], in experiment [9], in experiment [10], in [11] and in experiment [12] was inactive. For the same molecule, the outcome in experiment [13], in experiment [14], in experiment [18], in experiment [15], in [19] and in experiment [16] was inactive.

As for `c1ccc2c(c1)-c1cccc3c1c-2cc1ccccc13`, the result in experiment [1], in [2], in experiment [3], in [4], in experiment [5] and in experiment [6] was inactive. Moreover, the outcome in [7], in experiment [8], in experiment [9], in experiment [10], in experiment [11] and in [12] was inactive. Further, the result in [13], in [14], in [18], in [15], in [19] and in experiment [20] was inactive. In addition, the outcome in [16] was inactive.

Turning to `CC(=O)c1ccccc1`, the outcome in experiment [1], in [2], in experiment [3], in [4], in experiment [5] and in [6] was inactive. Moreover, the outcome in experiment [7], in [8], in experiment [9], in [10], in [11] and in [12] was inactive. For the same molecule, the outcome in experiment [13], in experiment [18], in experiment [15], in experiment [19], in [20] and in [16] was inactive. Besides, in experiment [17], the outcome was inactive.

The values above are taken from PubChem BioAssay (EPA / NIEHS).
